Compound activity (PubChem)
An excerpt weighted towards active compounds, which were near 4.6% of everything screened.
HTT prom inh: inhibits huntingtin promoter activity; HEK293 HTT promoter firefly luciferase reporter, 24 h; Potency, µM (titrated, usually from 57.5 µM), most hits filed as inhibitors; 48,000 compounds, 0.93% hits; also: nearly all actives have a fitted effect of over 50% in size
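HEK293 Fluc reporter, 2,500 cells/well, 24 h pre-culture; cpds up to 57.5 uM final, 24 h 37 degrees C; Dual-Glo, 10 min RT; normalized vehicle = 0%, zero RLU = -100%.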
HTT-AS act: activators of huntingtin-antisense promoter activity; HEK293 HTT-AS promoter firefly luciferase reporter, 24 h; response scale: percent change from vehicle, -100% = no light; Potency, µM (titrated, usually from 57.5 µM), usual class: activators; 48,000 compounds, 0.24% hits; AID 1508624; also: nearly all actives have a fitted effect of over 55% in size
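HEK293 luciferase promoter-reporter cells (2,500/well) plated 24 h, then compounds added at up to 57.5 uM final for 24 h at 37 °C. Firefly luminescence by Dual-Glo, normalized to vehicle (0%) and zero RLU (-100%).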
NTMT1 inhibitor: blocks human N-terminal methyltransferase 1 activity | NTMT1 MTase-Glo SAH luminescence, purified enzyme | Q9BV86 | 59,000 compounds, 2.5% hits | Potency, µM (titrated, usually from 114 µM), actives largely listed as inhibitors; also: nearly all actives have a fitted effect of over 65% in size
Target sequence (Q9BV86 whole entry, looked up): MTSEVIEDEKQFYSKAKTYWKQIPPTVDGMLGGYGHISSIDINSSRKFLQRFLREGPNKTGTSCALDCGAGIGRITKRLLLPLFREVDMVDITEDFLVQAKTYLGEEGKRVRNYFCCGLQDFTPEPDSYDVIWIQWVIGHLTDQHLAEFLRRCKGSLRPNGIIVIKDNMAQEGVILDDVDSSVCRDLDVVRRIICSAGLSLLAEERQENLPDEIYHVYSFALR
GPR32 ag: GPR32 (DRV1) agonism, beta-arrestin recruitment. O75388. CHO-K1 GPR32 beta-arrestin PathHunter luminescence, 90 min; zero percent set by DMSO-only wells. activation, % at 76.9 µM. 48,000 compounds, 2.5% hits. AID 1346428;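 active = activation of at least 60% and not above a set upper limit, about 1 call in 100 departs from these limits; inconclusive = activation of 40% to 60%, or above that upper limit; inactive = activation under 40%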
Target sequence (O75388 whole entry, looked up): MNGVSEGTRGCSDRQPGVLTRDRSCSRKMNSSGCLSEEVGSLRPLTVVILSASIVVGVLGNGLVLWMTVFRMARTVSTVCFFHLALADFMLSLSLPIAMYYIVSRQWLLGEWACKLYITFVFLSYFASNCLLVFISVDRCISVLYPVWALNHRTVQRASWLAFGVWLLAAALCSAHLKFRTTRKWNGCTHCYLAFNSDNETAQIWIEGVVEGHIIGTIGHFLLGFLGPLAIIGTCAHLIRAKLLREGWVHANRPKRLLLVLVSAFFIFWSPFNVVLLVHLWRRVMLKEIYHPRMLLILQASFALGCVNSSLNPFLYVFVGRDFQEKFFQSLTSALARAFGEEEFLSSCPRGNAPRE
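PathHunter enzyme-fragment complementation, CHO-K1 GPR32 stable line; 2,500 cells/well, overnight attach; cpd 90 min 37 °C 5% CO2; detection reagent 1 h RT; chemiluminescence. DMSO = EC0.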
Each line names hits and unclear results; the compound was inactive in the other large screens; ! = a repeat was not active. Unless noted, calls follow the shape of the dose curve; as a rule, active = well fitted curve in the direction sought with a large enough effect; inconclusive = small, poorly fitted or top-dose-only effect, or another doubt; inactive = no such curve, though single readings can be large; an effect the other way counts as inactive or inconclusive.

CC(C)c1ccccc1-c1nccc(NCc2ccc(-c3cccnc3)cc2)n1	none (no result: HTT prom inh, HTT-AS act, GPR32 ag)
FC(F)(F)c1ccccc1-c1nccc(NCc2ccc(-c3cccnc3)cc2)n1	none (no result: HTT prom inh, HTT-AS act, GPR32 ag)
O=C(OC[C@@]1(O)CO[C@@H](O[C@H]2[C@H](Oc3ccc(O)cc3)O[C@H](CO)[C@@H](O)[C@@H]2O)[C@@H]1O)c1ccc(O)cc1	none (no result: HTT prom inh, HTT-AS act, GPR32 ag)
COC(=O)c1ccc([C@@H]2Nc3c(cccc3C(F)(F)F)[C@@H]3C=CC[C@@H]32)cc1	none
CN(CCCN1c2ccccc2CCc2ccccc21)CC(=O)c1ccc(Cl)cc1	NTMT1 inhibitor 32µM, GPR32 ag 109
CCCc1cc(C(=O)N[C@H](Cc2ccc(-c3cccc(OC(F)(F)F)c3)nc2)C(=O)N[C@@H]2CCNC2)sc1C	NTMT1 inhibitor 56µM (no result: HTT prom inh, HTT-AS act, GPR32 ag)
C[C@@H](CN1CCC(n2c(=O)[nH]c3cc(Cl)ccc32)CC1)NC(=O)c1ccc2ccccc2c1	none (no result: HTT prom inh, HTT-AS act, GPR32 ag)
CCOc1ccccc1NC(=O)c1c(NC(=O)c2ccncc2)sc2c1CCC(C(C)(C)C)C2 (stereo not given)	GPR32 ag 113
CC(C)c1ccccc1-c1ncc(F)c(NCc2ccc(-c3cccnc3)cc2)n1	none (no result: HTT prom inh, HTT-AS act, GPR32 ag)
COc1ccc(S(=O)(=O)c2c(SC)nn(CC(=O)Nc3ccc(C)c(Cl)c3)c2N)cc1	HTT prom inh inconclusive, GPR32 ag 86
CC(=O)Nc1sc2c(c1-c1nc3ccccc3s1)CNC2	HTT prom inh inconclusive, NTMT1 inhibitor 79.4µM! (no result: GPR32 ag)
O=C(Nc1ccc(Cl)cc1)c1ccccc1NCc1ccncc1	none (no result: HTT prom inh, HTT-AS act, GPR32 ag)
COc1ccc(N2CCN(C(=O)CCc3c(C)nc4cc(-c5ccc(Cl)cc5)nn4c3C)CC2)cc1	HTT prom inh 0.32µM
Cc1ccc(Cn2c(CO)cnc2SCc2ccc(F)cc2)cc1	HTT prom inh inconclusive
COc1ccc(CCCc2nnc(SCC(=O)Nc3ccc(OC)cc3)o2)cc1	NTMT1 inhibitor inconclusive
C/C1=C\CCC(C)CCO[C@@H]2O[C@H](CO[C@@H]3OC[C@H](O)[C@H](O)[C@H]3OC1=O)[C@@H](O)[C@H](O)[C@H]2O (stereo not given in full)	none (no result: HTT prom inh, HTT-AS act, GPR32 ag)
COc1ccccc1-c1nnc(SCC(=O)c2ccc(Cl)cc2)n1-c1ccccc1	HTT prom inh inconclusive, GPR32 ag 80
CCOC(=O)c1cccc(NC(=O)CSc2nc3cc4ccccc4cc3[nH]2)c1	GPR32 ag 114
CCOC(=O)c1ccc(NS(=O)(=O)c2cc(Br)cc3c2N(C(C)=O)C(C)C3)cc1 (stereo not given)	HTT prom inh 15.8µM
COc1ccccc1Nc1nn2c(=O)c3ccc(C(=O)NCCC4=CCCCC4)cc3nc2s1	HTT prom inh 10µM
Cc1ccccc1C(=O)Nc1sc2c(c1C(=O)O)CCC(C(C)(C)C)C2 (stereo not given)	HTT prom inh 2.8µM
COc1ccc2cc1Oc1ccc(cc1)CC1c3cc(c(OC)cc3CCN1C)Oc1c(OC)c(OC)c(OC)c3c1C(C2)N(C)CC3 (stereo not given)	NTMT1 inhibitor 40µM (no result: HTT prom inh, HTT-AS act, GPR32 ag)
COc1cc(O)c(C(CC(=O)N2CCCCC2)c2ccc(C)cc2)c(OC)c1 (stereo not given)	none (no result: HTT prom inh, HTT-AS act, GPR32 ag)
O=C(Nc1cccc2cccnc12)c1ccc(N2C(=O)[C@@H]3C4C=CC(C4)[C@@H]3C2=O)cc1	none (no result: HTT prom inh, HTT-AS act, GPR32 ag)
O=C(O)C1(Cc2cccc(Nc3nccs3)n2)CCC(Oc2cccc(Cl)c2F)CC1 (stereo not given)	NTMT1 inhibitor 28µM (no result: GPR32 ag)
CCc1ccc(C2CC(=O)Nc3cc4c(cc32)OCO4)cc1 (stereo not given)	HTT prom inh inconclusive, NTMT1 inhibitor 89µM, GPR32 ag 72
NCC(O)c1ccc(O)c(O)c1 (stereo not given)	none (no result: HTT prom inh, HTT-AS act, NTMT1 inhibitor)
COC(=O)C(C)Sc1ncnc2c1c(-c1ccccc1)cn2-c1ccc(F)cc1 (stereo not given)	HTT prom inh inconclusive
COc1ccccc1Nc1nn2c(=O)c3ccc(C(=O)NC(C)c4ccccc4)cc3nc2s1 (stereo not given)	none
Cc1ccc(CNC(=O)c2ccc3c(c2)c(C)c(C)n3Cc2ccccc2)o1	NTMT1 inhibitor 22µM
CC(C)c1ccc(S(=O)(=O)c2nnn3c2nc(N2CCN(C)CC2)c2sccc23)cc1	none
Cc1cnc(-c2ccccc2C(C)C)nc1NCc1ccc(-c2nn[nH]n2)cc1	none (no result: HTT prom inh, HTT-AS act, GPR32 ag)
COc1ccccc1NC(=O)c1c(NC(=O)Cc2ccccc2)sc2c1CCC(C(C)(C)C)C2 (stereo not given)	none
Cc1ccc(CNC(=O)Cn2ccn(-c3cc(C)cc(C)c3)c(=O)c2=O)cc1	none
Nc1cc(C(F)(F)F)ccc1S	NTMT1 inhibitor 8.9µM
CCOc1ccccc1NC(=O)c1c(NC(=O)c2ccccc2)sc2c1CCCC2	GPR32 ag 66
Cc1cc(F)ccc1NC(=O)c1sc2nc(-c3cccs3)ccc2c1N	GPR32 ag 67
Cc1cccc(N2CCN(C(=O)CCCCn3c(=O)[nH]c4ccsc4c3=O)CC2)c1C	HTT prom inh inconclusive, GPR32 ag 61.7
COC(=O)c1ccc(O)c2ncccc12	none (no result: HTT prom inh, HTT-AS act, GPR32 ag)
O=C(Nc1cnn2ccc(N3CCC[C@@H]3c3cc(F)ccc3F)nc12)N1CC[C@H](O)C1	none (no result: HTT prom inh, HTT-AS act, GPR32 ag)
Cc1cc2nc(-c3cccc(NC(=O)COc4ccc(Cl)c(C)c4)c3)oc2cc1C	HTT-AS act inconclusive
CCOC(=O)c1cnc2c(OC)cccc2c1Nc1cccc(O)c1	HTT prom inh inconclusive
O=S(=O)(Nc1nc2n(n1)C(c1ccccc1)C=C(c1ccc(Cl)cc1)N2)c1ccccc1 (stereo not given)	GPR32 ag 72.2
Nc1nonc1C(=Nc1ccc(F)c(Cl)c1)NO	none (no result: HTT prom inh, HTT-AS act, GPR32 ag)
O=C1CCSc2ccc(S(=O)(=O)Nc3ccc(Cl)c(C(F)(F)F)c3)cc2N1	GPR32 ag 71
Cn1c(=O)c2[nH]cnc2n(C)c1=O	none
Cc1nc(NC(=O)N2CCCC2C(N)=O)sc1-c1ccnc(C(C)(C)C(F)(F)F)c1 (stereo not given)	NTMT1 inhibitor 44.7µM (no result: HTT prom inh, HTT-AS act, GPR32 ag)
Cc1cc(O)cc2c1[C@]1(C)CC[C@H]3C(C)(C)CCC[C@]3(C)[C@H]1C2	none (no result: HTT prom inh, HTT-AS act, GPR32 ag)
CCn1nnc2cc(C(=O)Nc3cccc(Cl)c3)ccc21	HTT-AS act inconclusive
CCOC(=O)c1[nH]c(C)c(C(=O)NCCc2ccccc2)c1C	HTT-AS act 7.9µM, GPR32 ag 85
CCc1cccc(NC(=O)c2nnn(Cc3ccc(SC)cc3)c2N)c1	GPR32 ag 61.7
Cc1c(C)n(Cc2ccccc2)c2ccc(C(=O)OCCN(C)C)cc12	NTMT1 inhibitor 5.6µM
O=C1CC(c2cc(F)cc(F)c2)c2cc3c(cc2N1)OCO3 (stereo not given)	HTT prom inh inconclusive
CCOC(=O)c1ccc(NC(=O)CC2Nc3cc(C)c(C)cc3NC2=O)cc1 (stereo not given)	HTT prom inh 8.9µM
CCCCCCCCOc1ccccc1C(=O)Nc1ccc(C(=O)OCC[N+](C)(CC)CC)cc1	NTMT1 inhibitor 3.5µM!
CCOC(=O)c1ccc(NC(=O)CSc2nc3cc4ccccc4cc3[nH]2)cc1	NTMT1 inhibitor inconclusive, GPR32 ag inconclusive
CCCCCn1c(=N)n(CC(O)COc2cccc(C)c2)c2ccccc21 (stereo not given)	HTT prom inh inconclusive, GPR32 ag 90
Cc1ccc(OCC(=O)NCC(c2ccc(Cl)cc2)N2CCCCC2)cc1 (stereo not given)	NTMT1 inhibitor 79.4µM
O=C(O)c1cccc(-c2noc(-c3ccccc3F)n2)c1	HTT prom inh 7.9µM!, NTMT1 inhibitor inconclusive
